# Laboratory results taken from PubChem BioAssay.
# Values joined by “and” are separate entries in the source; they are usually repeats but may differ in a detail not shown here. Equal entries are not always repeated. For some assays here: Potency and affinity values are given separately. Active and inactive are the calls of the source.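 Rule for the calls, unless noted: active = compounds killing one labelled cell type while sparing the other, by normalised counts and ratio limits, not self-fluorescent; inactive = the rest.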
# What was measured:
# [1] = blockers of polyQ-driven CASP3 activation – cell-based (AID 1583); conditions: polyglutamine-induced caspase-3 activation, cell assay; stronger effect = higher value;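 tested at 10 µM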
# [2] = yeast 75Q aggregation reduction – 75Q-TubU reporter (AID 1593); conditions: Yeast 75Q polyglutamine aggregation reporter
# [3] = restoration of touch response, mutant HTT neurons – whole organism, C. elegans mechanosensory neurons, N-terminal huntingtin (AID 1599); conditions: C. elegans polyQ-huntingtin mechanosensory neurons, stronger effect = higher value
# [4] = blockers of cytochrome c efflux from mitochondria – biochemical, purified mitochondria (AID 1603); conditions: stronger effect = lower value;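 note: mouse liver mitochondria challenged with calcium chloride; signal normalized to the plate average as 100%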
# [5] = polyglutamine aggregate formation blockers (AID 1604); conditions: polyglutamine-induced protein aggregation inhibition assay; stronger effect = higher value; tested at 2.5 µM
# [6] = glutamate transport activators, MN-1 cells, MN-1 cell line (AID 1612); conditions: MN-1 motor neuron cells, stronger effect = higher value;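 note: tested at 1 µM final; 0% = mean of DMSO vehicle wells on each plate; positive means more glutamate uptake than control and negative means less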
# [7] = 75Q-TubH aggregate inhibition, S. cerevisiae, yeast (AID 1616); conditions: S. cerevisiae 75Q-TubH polyglutamine aggregation suppression; stronger effect = higher value
# [8] = P. berghei load reduction in hepatocytes – cell-based, HepG2, luciferase luminescence, HepG2 viability, primary screen (AID 624349; in the data active = parasite load remaining mostly below about 12%, no sharp cut-off; inactive = mostly above about 10%;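 note: 100% = mean of DMSO negative control wells on the same plate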); conditions: P. berghei liver stage in HepG2, luciferase luminescence, concentration not given here; parasite load remaining: stronger effect = lower value; viability: measured here: HepG2 viability without parasites
# [9] = EMT-state selective cytotoxicity in co-culture – imaging, PC-3E GFP, TEM4-18 mCherry, primary screen (AID 1345086); conditions: PC-3E GFP / TEM4-18 mCherry co-culture, imaging cell counts, at 1 µM; for red/green cell ratio (normalised): actives lie on both sides;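 for all read-outs here: cells exposed to compound for 72 h before imaging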;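 for red/green cell ratio (normalised): normalised mesenchymal count divided by normalised epithelial count so high means epithelial killing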
# [10] = system: Aerobactin synthetase IucA (Klebsiella pneumoniae hvKP1); experiment: IucA enzyme inhibition, primary screen, biochemical, Spectrum library (AID 1346200; call rule not given here;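 note: 100% = wells without compound and 0% = wells lacking enzyme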); conditions: malachite green pyrophosphate, A620, at 8 µM, stronger effect = lower value
# [11] = molecular target: Mitogen-activated protein kinase 7 (Homo sapiens) (UniProt Q13164); experiment: Gal4-ERK5 driven luciferase induction – cell-based, HTS, primary screen (AID 1508626;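 active = luciferase signal above three times the same-plate solvent-only control wells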;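 note: luciferase driven by Gal4-ERK5 fusion binding five Gal4 sites before minimal TATA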); conditions: HeLa Gal4-ERK5 transactivation, 18 h, at 5 µM, stronger effect = higher value
# [12] = viability loss with induced miR-34 in A549 – imaging, A549 dox-inducible miR-34, nuclei and caspase counts, primary screen (AID 1347080;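 active = compounds whose cell count with miR-34 switched on is under 0.7 times the count with it off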); conditions: A549 miR-34 inducible, Hoechst nuclei count, 48 h
# [13] = measured here: epithelial PC-3E GFP cell survival
# [14] = measured here: mesenchymal TEM4-18 mCherry cell survival
# [15] = measured here: relative caspase fold change +Dox/-Dox
# [16] = measured here: total cells with miR-34 induction, stronger effect = lower value
# [17] = measured here: total cells without miR-34 induction
# Sequence of Mitogen-activated protein kinase 7 (Homo sapiens) (Q13164 whole entry, looked up, the tested form may be a part): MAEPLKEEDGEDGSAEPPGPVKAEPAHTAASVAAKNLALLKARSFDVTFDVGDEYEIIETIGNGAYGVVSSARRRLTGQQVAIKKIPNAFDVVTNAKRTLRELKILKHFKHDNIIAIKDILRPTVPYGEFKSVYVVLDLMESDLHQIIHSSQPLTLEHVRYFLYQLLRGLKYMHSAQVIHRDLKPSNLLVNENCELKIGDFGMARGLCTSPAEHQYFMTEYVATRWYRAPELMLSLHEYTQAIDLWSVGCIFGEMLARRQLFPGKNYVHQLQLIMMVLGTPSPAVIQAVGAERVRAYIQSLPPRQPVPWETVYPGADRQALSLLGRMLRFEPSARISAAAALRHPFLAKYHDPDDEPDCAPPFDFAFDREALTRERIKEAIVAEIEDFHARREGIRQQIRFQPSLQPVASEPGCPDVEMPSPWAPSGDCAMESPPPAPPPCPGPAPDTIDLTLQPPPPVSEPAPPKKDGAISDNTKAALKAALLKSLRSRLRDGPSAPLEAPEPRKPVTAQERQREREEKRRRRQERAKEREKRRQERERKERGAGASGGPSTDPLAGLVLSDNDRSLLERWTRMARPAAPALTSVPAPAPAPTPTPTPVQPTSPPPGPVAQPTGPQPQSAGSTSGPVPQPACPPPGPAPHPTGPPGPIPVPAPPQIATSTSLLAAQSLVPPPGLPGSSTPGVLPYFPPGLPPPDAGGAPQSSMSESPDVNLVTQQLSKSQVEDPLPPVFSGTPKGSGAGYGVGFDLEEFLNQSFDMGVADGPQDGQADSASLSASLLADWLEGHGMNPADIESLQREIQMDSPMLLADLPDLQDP
compound,measurement,setting,value
N#CC(O[C@@H]1O[C@H](CO[C@@H]2O[C@H](CO)[C@@H](O)[C@H](O)[C@H]2O)[C@@H](O)[C@H](O)[C@H]1O)c1ccccc1 (stereo partly specified),inhibition,[1],3.65%
same,score,[2],1.42
same,rescue above control,[3],-2.1
same,cytochrome c release ratio,[4],1.2
same,inhibition of aggregation,[5],36.6%
same,glutamate uptake change,[6],14%
same,aggregation suppression score,[7],1.51
same,parasite load remaining,[8],116% (inactive)
same,viability,[8],70.2%
same,red/green cell ratio (normalised),[9],1 (inactive)
same,normalised cell number,[9]; [13],0.94
same,normalised cell number,[9]; [14],0.94
same,activity remaining,[10],123% (inactive)
Cc1c(O)c(O)cc2c1CC=C1[C@@]2(C)CC[C@@]2(C)C3C[C@](C)(C(=O)O)CC[C@]3(C)CC[C@]12C (stereo partly specified),red/green cell ratio (normalised),[9],0.65 (inactive)
same,normalised cell number,[9]; [13],0.64
same,normalised cell number,[9]; [14],0.41
same,activity remaining,[10],103% (inactive)
CC(=O)O[C@H]1C[C@@H](OC(C)=O)C(C)(C)C2C[C@@H](OC(C)=O)[C@]3(C)C(CC[C@@]4(C)[C@H](c5ccoc5)C(=O)[C@H]5O[C@]543)[C@]21C (stereo partly specified),red/green cell ratio (normalised),[9],1.03 (inactive)
same,normalised cell number,[9]; [13],1.08
same,normalised cell number,[9]; [14],1.12
same,activity remaining,[10],109% (inactive)
same,luciferase signal,[11],132 AU (active)
COC(C)(C)CCC[C@H](C)C/C=C/C(C)=C/C(=O)OC(C)C,red/green cell ratio (normalised),[9],0.86 (inactive)
same,normalised cell number,[9]; [13],1.2
same,normalised cell number,[9]; [14],1.03
same,activity remaining,[10],109% (inactive)
same,luciferase signal,[11],72 AU (inactive)
CN(CCC(N)CC(=O)N[C@H]1C=CC(n2ccc(N)nc2=O)O[C@@H]1C(=O)O)C(=N)N (stereo partly specified),red/green cell ratio (normalised),"[9]; counts scaled to control wells, 1 = unselective",0.77 (inactive)
same,normalised cell number,[9]; [13],1.2
same,normalised cell number,[9]; [14],0.93
same,activity remaining,[10],109% (inactive)
C[C@]12CCC(=O)C=C1C=CC1C2CC[C@@]2(C)C1CC[C@@]2(O)CCC(=O)O (stereo partly specified),parasite load remaining,[8],99.8% (inactive) and 46.1% (inactive)
same,viability,[8],62.7% and 93.1%
same,red/green cell ratio (normalised),[9],1.24 (inactive)
same,normalised cell number,[9]; [13],0.95
same,normalised cell number,[9]; [14],1.17
same,activity remaining,[10],110% (inactive)
same,fold change,[12]; stronger effect = lower value,0.912 (inactive)
same,fold change,[12]; [15],3.05
same,cell count,[12]; [16],12000
same,cell count,[12]; [17],13100
same,luciferase signal,[11],60 AU (inactive)
CNC(C)[C@H](O)c1ccccc1 (stereo partly specified),parasite load remaining,[8],77% (inactive)
same,viability,[8],74.2%
same,red/green cell ratio (normalised),[9],1.42 (inactive)
same,normalised cell number,[9]; [13],0.95
same,normalised cell number,[9]; [14],1.35
same,activity remaining,[10],87.2% (inactive)
same,luciferase signal,[11],52 AU (inactive)
O=C1C=CC(=O)c2ccccc21,red/green cell ratio (normalised),[9],0.81 (inactive)
same,normalised cell number,[9]; [13],1.25
same,normalised cell number,[9]; [14],1.02
same,activity remaining,[10],105% (inactive)
same,luciferase signal,[11],388 AU (active)
CC(C)c1cc2c(c(O)c1O)[C@@]1(C(=O)O)CCCC(C)(C)C1CC2 (stereo partly specified),red/green cell ratio (normalised),[9],1.17 (inactive)
same,normalised cell number,[9]; [13],0.87
same,normalised cell number,[9]; [14],1.02
same,activity remaining,[10],114% (inactive)
COc1cccc([C@]2(O)CCCC[C@H]2CN(C)C)c1,red/green cell ratio (normalised),[9],1.34 (inactive)
same,normalised cell number,[9]; [13],1.13
same,normalised cell number,[9]; [14],1.5
same,activity remaining,[10],98.7% (inactive)
same,fold change,[12]; stronger effect = lower value,0.9 (inactive)
same,fold change,[12]; [15],6.33
same,cell count,[12]; [16],11600
same,cell count,[12]; [17],12900
O=c1c(O)c(-c2ccc(O)c(O)c2)oc2c(O)c(O)cc(O)c12,red/green cell ratio (normalised),[9],1.09 (inactive)
same,normalised cell number,[9]; [13],0.84
same,normalised cell number,[9]; [14],0.91
same,activity remaining,[10],118% (inactive)
same,luciferase signal,[11],48 AU (inactive)
